Source: PubChem BioAssay (EPA / NIEHS)
Calls of active or inactive are those of the source. The calls were made as follows: active = hit-call score of the fitted dose curve at least 0.9, where 1 is the maximum; inactive = score below 0.9.

Experiments:
Details in all cases: mRNA level, 48 h; actives raise or lower the signal
[1] = read-out: MicroRNA 122 (MIR122), gene 406906; experiment: LTEA_HepaRG_MIR122: Life Technologies and Expression Analysis (LTEA) Assay for MicroRNA 122 (MIR122) using HepaRG (AID 2283516); also: the transcript read is the microRNA miR-122
Procedure, shortened: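 Changes in transcript abundance, up or down relative to 0.5% DMSO vehicle, were scored after 48 h chemical treatment of HepaRG cells (maximum 100 uM). Quantification used TaqMan qRT-PCR normalized to housekeeping genes.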

[2] = read-out: matrix metalloproteinase-10 (MMP10), MMP10 (gene 4319); experiment: LTEA_HepaRG_MMP10: Life Technologies and Expression Analysis (LTEA) Assay for matrix metalloproteinase-10 (MMP10) using HepaRG (AID 2283517)
Procedure, shortened: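 Transcript levels come from Fluidigm qRT-PCR normalized to three housekeeping genes, with curves fitted bidirectionally against 0.5% DMSO. Human HepaRG cells were dosed for 48 hours at concentrations up to 100 uM.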

MYC, MYC (gene 4609) = experiment: LTEA_HepaRG_MYC: Life Technologies and Expression Analysis (LTEA) Assay for MYC using HepaRG (AID 2283518)
Procedure, shortened: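 HepaRG, ~100,000 cells/well, collagen I; 48 h plating; serum-free induction medium; 48 h dosing, duplicate, 100 uM top, half-log, 0.5% DMSO; total RNA → qRT-PCR MYC; gain/loss fit vs DMSO.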

[3] = read-out: matrix metalloproteinase-3 (MMP3), MMP3 (gene 4314); experiment: LTEA_HepaRG_MMP3: Life Technologies and Expression Analysis (LTEA) Assay for matrix metalloproteinase-3 (MMP3) using HepaRG (AID 2283519)
Procedure, shortened: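 qRT-PCR read-out of MMP3 mRNA (normalised to three housekeeping genes) in HepaRG liver cells after 48 h chemical exposure; 8-point half-log series, top 100 uM, 0.5% DMSO vehicle. Bidirectional curve fitting against DMSO baseline.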

[4] = read-out: Paternally Expressed 10 (PEG10), PEG10 (gene 23089); experiment: LTEA_HepaRG_PEG10: Life Technologies and Expression Analysis (LTEA) Assay for Paternally Expressed 10 (PEG10) using HepaRG (AID 2283520)
Procedure, shortened: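 After 48 h exposure of differentiated HepaRG cells (0.5% DMSO vehicle, eight concentrations up to 100 uM, duplicates), PEG10 mRNA was measured by TaqMan qRT-PCR. Values were normalised to endogenous control genes and analysed bidirectionally against vehicle.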

[5] = read-out: Nuclear factor NF-kappa-B p105 subunit (Homo sapiens) (UniProt P19838); experiment: LTEA_HepaRG_NFKB1: Life Technologies and Expression Analysis (LTEA) Assay for Nuclear Factor Kappa B Subunit 1 (NFKB1) using HepaRG (AID 2283521);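 also: differentiated human HepaRG liver cells in serum-free induction medium; TaqMan qRT-PCR transcript normalised to ACTB GAPDH and POLR2A housekeeping genes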
Procedure, shortened: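 Human HepaRG cells receive eight half-log concentrations, highest 100 uM, for 48 h. NFKB1 expression is then quantified by qRT-PCR and analysed for up- or down-regulation relative to 0.5% DMSO vehicle.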

[6] = read-out: Protein phosphatase 2A (PPP2R4), PTPA (gene 5524); experiment: LTEA_HepaRG_PPP2R4: Life Technologies and Expression Analysis (LTEA) Assay for Protein phosphatase 2A (PPP2R4) using HepaRG (AID 2283522)
Procedure, shortened: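 Using HepaRG cultures maintained in 0.5% DMSO, chemicals are tested 48 h at up to 100 uM in duplicate. Induction or suppression of PPP2R4 mRNA, measured by qRT-PCR, is fitted bidirectionally against the vehicle baseline.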

[7] = read-out: Phosphatase and tensin (PTEN), PTEN (gene 5728); experiment: LTEA_HepaRG_PTEN: Life Technologies and Expression Analysis (LTEA) Assay for Phosphatase and tensin (PTEN) using HepaRG (AID 2283523)
Procedure, shortened: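 HepaRG, 48 h exposure, 8-pt half-log series from 100 uM top, 0.5% DMSO vehicle, duplicates. Readout: Fluidigm qRT-PCR of PTEN transcript; housekeeping normalization (ACTB, GAPDH, POLR2A). Gain or loss fitted relative to DMSO baseline.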

[8] = read-out: solute carrier (SLC22A1), SLC22A1 (gene 6580); experiment: LTEA_HepaRG_SLC22A1: Life Technologies and Expression Analysis (LTEA) Assay for solute carrier (SLC22A1) using HepaRG (AID 2283524)
Procedure, shortened: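 qRT-PCR readout (TaqMan, Fluidigm arrays) of SLC22A1 transcript, normalized to three housekeeping genes; bidirectional curve fit relative to 0.5% DMSO vehicle. Differentiated human HepaRG cells, 48 h chemical exposure, top concentration 100 uM, half-log steps, eight points.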

[9] = read-out: Pyruvate Dehydrogenase Kinase 4 (PDK4), PDK4 (gene 5166); experiment: LTEA_HepaRG_PDK4: Life Technologies and Expression Analysis (LTEA) Assay for Pyruvate Dehydrogenase Kinase 4 (PDK4) using HepaRG (AID 2283525)
Procedure, shortened: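 HepaRG (human liver line), 48 h chemical exposure, 8-pt half-log CRC top 100 uM, 0.5% DMSO vehicle, duplicates. Readout: TaqMan qRT-PCR of PDK4 mRNA, housekeeping-normalized; gain/loss fit relative to DMSO baseline.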

[10] = read-out: NAD(P)H dehydrogenase [quinone] 1 (NQO1), NQO1 (gene 1728); experiment: LTEA_HepaRG_NQO1: Life Technologies and Expression Analysis (LTEA) Assay for NAD(P)H dehydrogenase [quinone] 1 (NQO1) using HepaRG (AID 2283526)
Procedure, shortened: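 In this assay, gene expression is read by qRT-PCR after 48 h exposure of HepaRG cells to eight concentrations (max 100 uM, half-log) in 0.5% DMSO. Each chemical runs in duplicate, and activity is scored relative to vehicle.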

[11] = read-out: Nuclear factor erythroid 2-related factor 2 (Homo sapiens) (UniProt Q16236); experiment: LTEA_HepaRG_NFE2L2: Life Technologies and Expression Analysis (LTEA) Assay for Nuclear factor erythroid 2-related factor 2 (NFE2L2) Transcription Factor using HepaRG (AID 2283527);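 also: TaqMan qRT-PCR transcript level normalised to ACTB GAPDH and POLR2A housekeeping genes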
Procedure, shortened: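 HepaRG, 48 h dosing, 8-pt half-log series from 100 uM in 0.5% DMSO, duplicates. Read-out: NFE2L2 mRNA by qRT-PCR (ACTB/GAPDH/POLR2A normalization). Bidirectional curve fit vs DMSO baseline.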

[12] = read-out: succinate dehydrogenase complex iron sulfur subunit B (SDHB), SDHB (gene 6390); experiment: LTEA_HepaRG_SDHB: Life Technologies and Expression Analysis (LTEA) Assay for succinate dehydrogenase complex iron sulfur subunit B (SDHB) using HepaRG (AID 2283528)
Procedure, shortened: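 A human HepaRG culture in serum-free induction medium received test chemicals for 48 h over an eight-point range capped at 100 uM. SDHB expression change was quantified by qRT-PCR.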

[13] = read-out: Signal transducer and activator of transcription 3 (Homo sapiens) (UniProt P40763); experiment: LTEA_HepaRG_STAT3: Life Technologies and Expression Analysis (LTEA) Assay for Signal transducer and activator of transcription (STAT3) using HepaRG (AID 2283529)
Procedure, shortened: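 HepaRG, 48 h exposure, 8-pt half-log series (top 100 uM), 0.5% DMSO vehicle, duplicates. Readout: STAT3 transcript by Fluidigm qRT-PCR, housekeeping-normalized; bidirectional fit vs DMSO baseline.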

[14] = read-out: solute carrier (SLCO1B1), SLCO1B1 (gene 10599); experiment: LTEA_HepaRG_SLCO1B1: Life Technologies and Expression Analysis (LTEA) Assay for solute carrier (SLCO1B1) using HepaRG (AID 2283530)
Procedure, shortened: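 HepaRG, serum-free induction medium, 48 h dosing, 8-pt half-log from 100 uM, 0.5% DMSO vehicle, duplicates. Readout: SLCO1B1 mRNA, qRT-PCR, ACTB/GAPDH/POLR2A normalization; up or down fit vs DMSO.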

[15] = read-out: sulfotransferase 2A1 (SULT2A1), SULT2A1 (gene 6822); experiment: LTEA_HepaRG_SULT2A1: Life Technologies and Expression Analysis (LTEA) Assay for sulfotransferase 2A1 (SULT2A1) using HepaRG (AID 2283531)
Procedure, shortened: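 Transcript levels of SULT2A1, quantified by qRT-PCR and normalized to three housekeeping genes, serve as the readout. Human HepaRG cultures receive test chemicals for 48 h at up to 100 uM in half-log steps, with 0.5% DMSO vehicle.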

[16] = read-out: Transforming Growth Factor (TGFA), TGFA (gene 7039); experiment: LTEA_HepaRG_TGFA: Life Technologies and Expression Analysis (LTEA) Assay for Transforming Growth Factor (TGFA) using HepaRG (AID 2283532)
Procedure, shortened: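 qRT-PCR read-out of TGFA transcript, normalized to three housekeeping genes, fitted bidirectionally against 0.5% DMSO baseline. Human HepaRG cultures received chemicals for 48 h at eight half-log concentrations, top 100 uM.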

[17] = read-out: Transforming Growth Factor (TGFB1), TGFB1 (gene 7040); experiment: LTEA_HepaRG_TGFB1: Life Technologies and Expression Analysis (LTEA) Assay for Transforming Growth Factor (TGFB1) Transporter using HepaRG (AID 2283533)
Procedure, shortened: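 HepaRG, 48 h post-plating, switched to serum-free induction medium; chemicals 100 uM top, half-log, 8 pts, 0.5% DMSO, dup; 48 h exposure; RNA → Fluidigm TaqMan qRT-PCR; norm ACTB/GAPDH/POLR2A; bidirectional fit vs DMSO.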

TIMP1, TIMP1 (gene 7076) = experiment: LTEA_HepaRG_TIMP1: Life Technologies and Expression Analysis (LTEA) Assay for TIMP1 using HepaRG (AID 2283534);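 also: TaqMan qRT-PCR signal normalized to ACTB GAPDH and POLR2A housekeeping genes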
Procedure, shortened: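 Readout is TIMP1 mRNA level measured by qRT-PCR and normalized to three housekeeping genes. Human HepaRG cells were treated for 48 h in duplicate at eight concentrations up to 100 uM (0.5% DMSO); gain or loss fitted against DMSO.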

[18] = read-out: Tumor necrosis factor receptor 1 (TNFRSF1A), TNFRSF1A (gene 7132); experiment: LTEA_HepaRG_TNFRSF1A: Life Technologies and Expression Analysis (LTEA) Assay for Tumor necrosis factor receptor 1 (TNFRSF1A) using HepaRG (AID 2283535)
Procedure, shortened: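 Read-out is TNFRSF1A transcript level by TaqMan qRT-PCR, normalized to three housekeeping genes, scored as gain or loss of signal versus 0.5% DMSO. Human HepaRG cells received test chemicals for 48 h at up to 100 uM (half-log series).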

Measured: outcome

Signal transducer and activator of transcription 3 (Homo sapiens), sequence (P40763 whole entry, looked up): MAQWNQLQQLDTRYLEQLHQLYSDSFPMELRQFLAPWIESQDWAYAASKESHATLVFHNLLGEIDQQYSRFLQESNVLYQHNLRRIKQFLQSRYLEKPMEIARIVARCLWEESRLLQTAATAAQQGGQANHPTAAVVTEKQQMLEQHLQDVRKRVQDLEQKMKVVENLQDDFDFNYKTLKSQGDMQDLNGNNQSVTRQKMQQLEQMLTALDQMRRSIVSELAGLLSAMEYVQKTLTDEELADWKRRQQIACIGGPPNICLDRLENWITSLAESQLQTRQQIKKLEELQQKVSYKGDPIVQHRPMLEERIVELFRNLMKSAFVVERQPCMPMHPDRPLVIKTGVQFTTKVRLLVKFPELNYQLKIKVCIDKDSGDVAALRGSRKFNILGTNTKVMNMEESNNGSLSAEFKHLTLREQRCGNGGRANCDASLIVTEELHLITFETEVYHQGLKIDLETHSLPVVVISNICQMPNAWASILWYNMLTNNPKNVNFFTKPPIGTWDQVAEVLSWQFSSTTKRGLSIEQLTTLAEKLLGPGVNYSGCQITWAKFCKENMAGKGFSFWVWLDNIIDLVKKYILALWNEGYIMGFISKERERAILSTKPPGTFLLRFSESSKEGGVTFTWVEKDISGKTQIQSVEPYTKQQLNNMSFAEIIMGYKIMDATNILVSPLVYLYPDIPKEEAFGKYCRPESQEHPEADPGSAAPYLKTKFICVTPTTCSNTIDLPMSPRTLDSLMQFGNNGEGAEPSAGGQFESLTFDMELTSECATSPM
Nuclear factor erythroid 2-related factor 2 (Homo sapiens), sequence (Q16236 whole entry, looked up): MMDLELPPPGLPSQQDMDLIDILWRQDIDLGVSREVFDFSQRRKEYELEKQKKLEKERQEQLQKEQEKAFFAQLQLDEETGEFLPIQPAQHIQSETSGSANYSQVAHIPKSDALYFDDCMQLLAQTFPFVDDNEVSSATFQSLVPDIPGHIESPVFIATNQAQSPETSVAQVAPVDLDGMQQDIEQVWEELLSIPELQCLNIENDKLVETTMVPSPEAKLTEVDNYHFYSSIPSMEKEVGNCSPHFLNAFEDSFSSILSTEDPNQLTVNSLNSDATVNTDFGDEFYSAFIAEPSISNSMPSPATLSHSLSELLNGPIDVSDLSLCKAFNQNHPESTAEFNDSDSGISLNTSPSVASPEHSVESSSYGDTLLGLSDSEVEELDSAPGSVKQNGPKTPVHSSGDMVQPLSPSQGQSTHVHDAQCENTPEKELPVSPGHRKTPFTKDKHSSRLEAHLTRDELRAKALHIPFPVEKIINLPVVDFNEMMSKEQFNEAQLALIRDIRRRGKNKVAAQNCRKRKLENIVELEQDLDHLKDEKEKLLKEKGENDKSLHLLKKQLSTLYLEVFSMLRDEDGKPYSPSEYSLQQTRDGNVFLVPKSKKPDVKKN
Nuclear factor NF-kappa-B p105 subunit (Homo sapiens), sequence (P19838 whole entry, looked up): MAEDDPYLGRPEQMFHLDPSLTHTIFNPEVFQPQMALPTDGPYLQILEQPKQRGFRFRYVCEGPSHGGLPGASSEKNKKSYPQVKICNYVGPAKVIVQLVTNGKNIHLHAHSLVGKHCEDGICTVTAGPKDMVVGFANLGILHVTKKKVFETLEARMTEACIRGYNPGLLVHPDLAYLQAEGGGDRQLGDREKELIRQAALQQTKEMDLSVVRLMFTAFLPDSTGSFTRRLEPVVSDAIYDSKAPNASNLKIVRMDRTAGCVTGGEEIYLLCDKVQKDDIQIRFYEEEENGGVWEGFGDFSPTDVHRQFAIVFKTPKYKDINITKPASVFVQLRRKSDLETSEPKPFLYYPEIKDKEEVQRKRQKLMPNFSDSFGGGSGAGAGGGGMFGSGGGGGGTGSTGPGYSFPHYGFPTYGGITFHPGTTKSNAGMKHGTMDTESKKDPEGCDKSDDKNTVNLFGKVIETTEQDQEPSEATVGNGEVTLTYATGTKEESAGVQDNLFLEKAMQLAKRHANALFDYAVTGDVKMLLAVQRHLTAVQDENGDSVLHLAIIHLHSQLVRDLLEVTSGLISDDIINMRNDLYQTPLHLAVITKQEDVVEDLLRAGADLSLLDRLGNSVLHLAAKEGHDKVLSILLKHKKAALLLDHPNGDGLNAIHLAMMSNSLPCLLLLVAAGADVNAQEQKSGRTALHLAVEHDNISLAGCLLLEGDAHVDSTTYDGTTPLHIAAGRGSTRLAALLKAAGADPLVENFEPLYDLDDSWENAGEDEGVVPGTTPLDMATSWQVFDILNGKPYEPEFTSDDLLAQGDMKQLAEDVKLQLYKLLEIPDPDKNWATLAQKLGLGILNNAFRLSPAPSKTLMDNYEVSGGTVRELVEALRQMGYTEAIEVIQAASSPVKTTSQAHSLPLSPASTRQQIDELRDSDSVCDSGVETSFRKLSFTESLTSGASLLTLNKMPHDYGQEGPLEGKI

O=C(CCl)c1ccccc1
inactive: all assays above
